PubChem BioAssay AID1645859 (Buhrlage Lab, Dana-Farber Cancer Institute and Novartis …, 2021)
The whole screen tested about 47,000 compounds, of which about 95 (0.2%) were called active. Cut-off read from the data, not from the text of the source: active = inhibition above about 30%; inactive = the rest. Shown is part of a subset that was picked to be rich in actives.

The compounds below were run against Ubiquitin carboxyl-terminal hydrolase isozyme L1 (Homo sapiens) (UniProt P09936) (assay: inhibitors of human UCHL1 deubiquitinase (AID 1645859)). Conditions: purified UCHL1, Ub-rhodamine cleavage fluorescence; at 20 µM; hits give high values.
Chain of Ubiquitin carboxyl-terminal hydrolase isozyme L1 (Homo sapiens) (P09936 whole entry, looked up): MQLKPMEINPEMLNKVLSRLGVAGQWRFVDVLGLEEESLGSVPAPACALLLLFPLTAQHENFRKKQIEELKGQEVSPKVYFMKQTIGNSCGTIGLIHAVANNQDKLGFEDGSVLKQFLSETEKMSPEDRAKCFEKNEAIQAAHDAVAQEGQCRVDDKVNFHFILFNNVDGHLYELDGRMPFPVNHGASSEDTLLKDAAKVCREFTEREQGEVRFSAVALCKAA
CC(=O)NCc1nc(-c2ccc3c(c2)nc(C)c(=O)n3C2CCCC2)no1 was tested, and the inhibition was -31.3% (inactive).
With O=C(CCc1c[nH]c2ccccc12)N1CCN(C(=O)C2CCCO2)CC1 (stereo not drawn) the inhibition was -0.0658% (inactive).
For Cc1ccc(C)c(NC(=O)C(Sc2nnc(-c3ccccc3)n2C)c2ccccc2)c1 (stereo not drawn), the inhibition was 0.846% (inactive).
With O=C(NC1CC1)c1nc(-c2ccc(-n3cccc3)cc2)no1 the inhibition was 1.38% (inactive).
COc1ccc(NC(=O)CN(C)C(=O)c2ccc3c(c2)nnn3C)cc1 was tested, and the inhibition was 2.41% (inactive).
With O=C(C1CCN(c2nc3ccc(-c4cccnc4)nc3s2)CC1)N1CCOCC1 the inhibition was -0.864% (inactive).
For O=C(NCCc1ccccc1)c1ccc2c(=O)n(Cc3ccco3)c(=O)n(Cc3cccc([N+](=O)[O-])c3)c2c1, the inhibition was 23% (inactive).
For O=C(c1ccccn1)N1C[C@@H]2C[C@H]1C[C@@H]2NS(=O)(=O)c1ccccc1, the inhibition was -1.88% (inactive).
With O=C1COC2(CCN(C(=O)C3(c4ccccc4)CCOCC3)C2)CN1c1ccc(F)cc1 (stereo not drawn) the inhibition was 2.68% (inactive).
For CCCOc1ccnc2c1c(=O)n(CC(=O)NC1CCCC1)c(=O)n2C, the inhibition was -3.9% (inactive).
In the case of Cc1cc(-c2noc(-c3cc4ccccc4oc3=O)n2)c2ccccc2n1, the inhibition is reported as -0.979% (inactive).
With CC(C)NC(=O)[C@H]1CCS(=O)(=O)[C@@H]2CN(Cc3ccccc3)C[C@H]12 the inhibition was 3.58% (inactive).
CCc1nc(SCC(=O)Nc2cccc(OC)c2)c2c(=O)n(C)c(=O)n(C)c2n1 was tested, and the inhibition was -0.222% (inactive).
O=C(N[C@@H]1CN(Cc2nccs2)[C@@H]2COC[C@@H]21)C1CCC1 was tested, and the inhibition was -3.31% (inactive).
Cc1nc2ccccc2n1CC(O)c1ccccc1 (stereo not drawn) was tested, and the inhibition was -0.449% (inactive).
O=C(Cc1ccccc1)Nc1ccc(-c2nc3cnccc3o2)c(O)c1 was tested, and the inhibition was 0.256% (inactive).
For Cn1cccc1/C(C#N)=C\c1ccc2c(c1)OCO2, the inhibition was 12.5% (inactive).
For CC(=O)c1ccc(S(=O)(=O)Nc2cccc(-c3nc4cccnc4s3)c2C)cc1, the inhibition was 0.0973% (inactive).
In the case of O=C(COc1cccc2ccc(N3CCC(Cc4ccccc4)CC3)nc12)NCc1ccc(F)cc1, the inhibition is reported as 2.33% (inactive).
Cn1c(=O)c2c(-c3ccc(C(C)(C)C)cc3)n(-c3ccccc3Cl)cc2n(C)c1=O was tested, and the inhibition was 3.67% (inactive).
For Cc1nc(Nc2ccccn2)cc(C2CCCN2Cc2ncc[nH]2)n1 (stereo not drawn), the inhibition was -2.35% (inactive).
In the case of Cc1nc(-c2csc(S(=O)(=O)NC3CC3)c2)no1, the inhibition is reported as -2.36% (inactive).
With Cc1cc(-c2cncnc2-c2ccc(CNC(=O)Cc3cc(F)ccc3F)cc2)on1 the inhibition was 2.52% (inactive).
In the case of COC[C@H]1C[C@@H]2CN(S(=O)(=O)c3ccccc3OC)C(C)[C@H]1N2C (stereo partly drawn), the inhibition is reported as 0.608% (inactive).
For COCCCn1c(C(=O)N2CCC(C)CC2)cc2c(=O)n3ccccc3nc21, the inhibition was -5.93% (inactive).
For O=C(Cn1cnc(S(=O)(=O)N2CCOCC2)c1)Nc1cccc(Cl)c1, the inhibition was 2.46% (inactive).
O=C(NC1CC1)c1cn(-c2cc(-c3nc(C4CC4)no3)ccn2)cn1 was tested, and the inhibition was 2.22% (inactive).
In the case of Cc1ccccc1NC(=O)Cc1csc2nc(-c3ccc(F)cc3)cn12, the inhibition is reported as 6.49% (inactive).
With Cc1noc(C2CN(Cc3nccs3)Cc3ccnn3C2)n1 (stereo not drawn) the inhibition was -2.68% (inactive).
CCC(=O)c1c(-c2ccc(F)cc2)c2c3n(c(-c4ccc(Cl)c(Cl)c4)cn13)CCCC2 was tested, and the inhibition was 3.03% (inactive).
With CC(C)[C@H](NC(=O)[C@@H]1Cc2c([nH]c3ccccc23)C2c3ccccc3C(=O)N21)C(=O)NCCc1ccccc1 (stereo partly drawn) the inhibition was 0.101% (inactive).
O=C(C1CCCN(c2cnc3nccnc3c2)C1)N1CCCCCC1 (stereo not drawn) was tested, and the inhibition was -42.4% (inactive).
In the case of CCc1ccc(C2CN3C(=O)CN(CCN4CCOCC4)C(=O)[C@]3(C)c3[nH]c4ccccc4c32)cc1 (stereo partly drawn), the inhibition is reported as 7.01% (inactive).
In the case of CCOc1ccccc1-c1nc(-c2nnn(Cc3ccccc3)c2C)no1, the inhibition is reported as 7.54% (inactive).
With O=C1N[C@H]2OCCC[C@H]2[C@H](c2cccc(CNC(=O)c3ccon3)c2)N1 the inhibition was 1.68% (inactive).
With Cc1ccc(C)c(S(=O)(=O)NCC(c2ccc3c(c2)CCN3C)N2CCCC2)c1 (stereo not drawn) the inhibition was -2.82% (inactive).
For Cc1nc(C2CCCN2C(=O)c2ccccn2)nc2c1CCCN2Cc1ccccn1 (stereo not drawn), the inhibition was -7.02% (inactive).
In the case of Cc1ccc(CNC(=O)CCCn2c(=O)c3sccc3n(CC(=O)OCc3ccccc3)c2=O)cc1, the inhibition is reported as -0.426% (inactive).
For Cc1cccc(CNC(=O)C2CCCN(S(=O)(=O)Cc3ccc(F)cc3)C2)c1 (stereo not drawn), the inhibition was 3.47% (inactive).
For O=C(Cn1cnc2cc3c(cc21)OCCO3)NCCc1ccccc1, the inhibition was -0.00331% (inactive).
In the case of O=C1NC[C@@H](Cc2ccccc2)NC(=O)C2(C/C=C/COc3ccccc31)CCNCC2, the inhibition is reported as 2.07% (inactive).
In the case of COC(=O)CC[C@H]1CNC(=O)[C@@H]2[C@@H](CCN2C2CCCCC2)N1C, the inhibition is reported as 8.17% (inactive).
In the case of CO[C@H]1C[C@@H]2CC[C@@H](C)[C@@](O)(O2)C(=O)C(=O)N2CCCC[C@H]2C(=O)O[C@H]([C@H](C)C[C@@H]2CC[C@@H](O)[C@H](OC)C2)CC(=O)[C@H](C)/C=C(\C)[C@@H](O)[C@@H](OC)C(=O)[C@H](C)C[C@H](C)/C=C/C=CC=C1C, the inhibition is reported as 6.78% (inactive).
O=C1CC2(C(=O)N(Cc3cccc(Cl)c3)c3ccccc32)c2cn[nH]c2N1 (stereo not drawn) was tested, and the inhibition was -5.23% (inactive).
For NS(=O)(=O)c1ccc(CCNc2nccn(-c3ccc4c(c3)OCO4)c2=O)cc1, the inhibition was -4.71% (inactive).
In the case of C=C1CCC2[C@](C)(CCC[C@]2(C)C(=O)OC)[C@H]1CCc1ccoc1/C=C/C(=O)O (stereo partly drawn), the inhibition is reported as 9.97% (inactive).
With CCc1cnc(N2CCC3(CC2)CC(Oc2cccnc2)C3)nc1 the inhibition was -4.29% (inactive).
O=S(=O)(NC12CC3CC(CC(C3)C1)C2)c1ccc(S(=O)(=O)N2CCCCC2)cc1 was tested, and the inhibition was -1.48% (inactive).
With Cc1ccccc1Cn1cc(/C=C2/C(=N)N3N=C(COc4ccccc4)SC3=NC2=O)c2ccccc21 the inhibition was -1.05% (inactive).
In the case of COc1cccc(CN2CC[C@@H]3CNS(=O)(=O)[C@@H]3CC2)c1, the inhibition is reported as 5.2% (inactive).
In the case of O=C(Nc1ccc(F)cc1)c1cc(CN2CCOCC2)on1, the inhibition is reported as 1.96% (inactive).
CCN1CCN(c2ncc(C(=O)Nc3ccc(F)cc3)c(C)n2)CC1 was tested, and the inhibition was -0.515% (inactive).
O=C1CN2CC(c3ccccc3S2(=O)=O)N1Cc1ccccc1 (stereo not drawn) was tested, and the inhibition was -1.24% (inactive).
With CC(C)Cc1ncc(CCCN=C(N)N)[nH]c1=O the inhibition was -8.33% (inactive).
In the case of CC1(C)Cc2c(c(-c3ccco3)nc3sc4c(SCCCc5ccccc5)ncnc4c23)CO1, the inhibition is reported as 56.3% (active).
In the case of Cc1ccc(Cn2cc(-c3noc(-c4ccccn4)n3)nn2)cc1, the inhibition is reported as -0.677% (inactive).
In the case of O=C1C2Cc3c([nH]c4ccccc34)C(c3ccccc3)N2C(=O)CN1C1CCCCC1 (stereo not drawn), the inhibition is reported as 5.95% (inactive).
COc1ccc(C2c3cccn3CCN2C(=O)Nc2cccs2)cc1 (stereo not drawn) was tested, and the inhibition was -66.3% (inactive).
In the case of Cc1sc2ncn(CC(=O)N3c4ccccc4CC3C)c(=O)c2c1C (stereo not drawn), the inhibition is reported as -2.03% (inactive).
For Cc1nn(CCC(=O)Nc2ccccc2F)c(C)c1S(=O)(=O)N1CCOCC1, the inhibition was -2.99% (inactive).
For CNC(=O)C1Cc2ccccc2N1S(=O)(=O)c1cccnc1 (stereo not drawn), the inhibition was -8.34% (inactive).
With Cn1c(CCN2CCCC2)nc2cc(NS(=O)(=O)c3ccccc3)ccc21 the inhibition was -2.94% (inactive).
With COc1cccc(C(=O)NC2CC(=O)N(c3ccc(F)cc3)C2)c1OC (stereo not drawn) the inhibition was 0.016% (inactive).
With CN(C)c1ncc(CN2CCN(C)C(c3ccccc3)C2)cn1 (stereo not drawn) the inhibition was -0.428% (inactive).
Cc1cc(/C=C2/C(=N)N3C=CSC3=NC2=O)c(C)n1-c1ccc(F)cc1 was tested, and the inhibition was -13% (inactive).
With c1cc(N2CCCCCC2)ncc1-c1noc(CN2CCCC2)n1 the inhibition was 0.394% (inactive).
Cc1ccc(S(=O)(=O)N2CCC(c3nc(C(=O)N(C)C)c(C)o3)CC2)c(C)c1 was tested, and the inhibition was -3.64% (inactive).
In the case of COc1cc(OC)cc(-c2nnc(NC(=O)c3ccc([N+](=O)[O-])o3)o2)c1, the inhibition is reported as 1.67% (inactive).
O=C(c1cn(-c2cc(-c3nc(C4CC4)no3)ccn2)cn1)N1CCCCCC1 was tested, and the inhibition was -3.62% (inactive).
For O=C(Cn1cc(SCc2cccc(F)c2)c2ccccc21)N1CCCCCC1, the inhibition was 7.23% (inactive).
O=C(C1CCN(c2nc3cccnc3s2)CC1)N1CCN(c2ncccn2)CC1 was tested, and the inhibition was 5.79% (inactive).
For CCOC(=O)c1noc2ncnc(Nc3ccc4c(c3)OCCO4)c12, the inhibition was 2.47% (inactive).
For O=C(NC1CCOCC1)N[C@H]1C[C@H]2CN(Cc3ccccc3)Cc3ccccc3CN2C1, the inhibition was 1.49% (inactive).
In the case of Cc1cnn(CC2CCCN2Cc2nc(-c3ccco3)no2)c1 (stereo not drawn), the inhibition is reported as -8.36% (inactive).
CCCCCCSc1ncnc2c1sc1nc(-c3ccccc3)c3c(c12)CC(C)(C)OC3 was tested, and the inhibition was -2.54% (inactive).
With Cc1cc(C)c2c(C)c(C(=O)NCc3csc(C)n3)oc2c1 the inhibition was -0.0316% (inactive).
For O=C(Nc1nnc(-c2cccc([N+](=O)[O-])c2)o1)C1CCN(S(=O)(=O)c2ccc3c(c2)CCC3)CC1, the inhibition was 5.08% (inactive).
For Cc1nc(C2CCN(C(=O)C(C)(C)C)CC2)cc(N2C(=O)OCC2C(C)C)n1 (stereo not drawn), the inhibition was -3.66% (inactive).
For Fc1cc(F)cc(-c2noc3ncnc(N(Cc4ccco4)CC4CCCO4)c23)c1 (stereo not drawn), the inhibition was 0.782% (inactive).
CC(C(=O)Nc1ccccc1F)C1CCN(C(=O)Nc2ccccc2)CC1 (stereo not drawn) was tested, and the inhibition was 0.962% (inactive).
In the case of CCN1CCN(c2ccc(-c3nc(-c4cccc(F)c4)no3)cn2)CC1, the inhibition is reported as -1.45% (inactive).
With Cc1nc(NCCO)c2sc3nc4c(cc3c2n1)COC(C)(C)C4 the inhibition was 3.92% (inactive).
With O=C1CCCN1c1ccc(S(=O)(=O)N2CCc3ccccc3C2)cc1 the inhibition was -1.26% (inactive).
For Cc1cccc(-c2nccnc2C2CCCN(C(=O)c3cnccn3)C2)c1 (stereo not drawn), the inhibition was 5.49% (inactive).
With COc1ccccc1C1CNCCN1Cc1cnc(N(C)C)nc1 (stereo not drawn) the inhibition was -0.867% (inactive).
With CC(C)(C)c1ccc(Oc2ccc(NC(=O)c3ccc4c(c3)CCO4)cn2)cc1 the inhibition was 1.03% (inactive).
In the case of CN1Cc2ccccc2CC2(CC(Nc3ccc(C(=O)O)cc3)C2)C1=O (stereo not drawn), the inhibition is reported as -3.39% (inactive).
With COc1ccc(C)cc1NC(=O)NC1(c2nc(C)no2)CCCCC1 the inhibition was -4.28% (inactive).
